Results from PubChem BioAssay AID488922 (Johns Hopkins Ion Channel Center, 2010).
Among all 310,000 compounds or so, about 3,800 (1.2%) were called active.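 The calls were made as follows: active = ratio B-score over 3 SD below the library mean, with starting fluorescence within 5 SD of its mean; inactive = the rest, inconclusive results apart.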 The sample as a whole holds a higher share of actives than the screen did.

Target: Potassium channel subfamily K member 9 (Homo sapiens) (UniProt Q9NPC2)
Assay: KCNK9 potassium channel inhibitors, primary screen, HEK293 cells, thallium flux (AID 488922);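 as to B-score: negative B-score means less thallium flux so channel inhibition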
Conditions: HEK293 KCNK9, FluxOR thallium flux fluorescence, at 10 µM; hits give low values

Potassium channel subfamily K member 9 (Homo sapiens), sequence (Q9NPC2 whole entry, looked up): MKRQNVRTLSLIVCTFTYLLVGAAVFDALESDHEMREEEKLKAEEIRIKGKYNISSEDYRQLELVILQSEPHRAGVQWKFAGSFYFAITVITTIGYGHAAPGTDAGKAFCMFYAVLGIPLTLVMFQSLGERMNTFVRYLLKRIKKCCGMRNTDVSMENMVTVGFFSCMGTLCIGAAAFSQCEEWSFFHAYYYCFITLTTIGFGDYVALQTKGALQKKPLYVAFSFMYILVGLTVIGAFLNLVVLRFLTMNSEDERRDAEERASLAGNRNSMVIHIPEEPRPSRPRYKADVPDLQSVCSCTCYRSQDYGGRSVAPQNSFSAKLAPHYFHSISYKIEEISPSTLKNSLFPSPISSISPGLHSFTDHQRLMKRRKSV

Structure (SMILES)	B-score
CCC1(C)Cc2c(sc3nc(SC)[nH]c(=O)c23)CO1 (stereo unspecified)	inactive
CCCCCn1c(=O)c(C(=O)OCC)c(Cl)c2ccccc21	-8.35 (active)
Cc1ccc(OCc2nc3ccccc3n2C)cc1	inactive
CC(=O)Nc1ccc(NC(=O)CN2C(=O)COc3ccc(S(=O)(=O)N4CCCCC4)cc32)cc1	inactive
CC1(C)CC(N2CCN(C(c3ccccc3)c3ccccc3)CC2)=CC(=[N+]2CCCCC2)C1	-17.2 (active)
CC1CCCN(CCCNC(=O)CN2C(=O)COc3ccc(S(=O)(=O)N4CCOCC4)cc32)C1 (stereo unspecified)	inactive
O=C(Nc1ccccc1[N+](=O)[O-])C1C(c2ccccc2)=C1c1ccccc1	-8.24 (active)
CC1Cc2ccccc2N1S(=O)(=O)c1ccc(Cl)nc1 (stereo unspecified)	inactive
Cc1noc(C)c1C(=O)OCC(=O)N1CCN(S(=O)(=O)c2ccc3ccccc3c2)CC1	inactive
O=C1CCCC(O)=C1N=Nc1ccc2ncsc2c1	inactive
COc1ccc2[nH]c(=O)c(CN(Cc3nnnn3CCc3ccccc3)CC3CCCO3)cc2c1 (stereo unspecified)	inactive
O=C(C[C@H]1C(=O)N(c2ccc(F)c(F)c2)C[C@@H]1Cc1ccccc1)Nc1ccccc1	-12.2 (active)
CCC(=O)Nc1nnc(S(=O)(=O)N2CCCc3ccccc32)s1	inactive
Cc1cc(C=O)c(C)n1-c1ccc(NC2CCCCC2)c([N+](=O)[O-])c1	-24.9 (active)
O=C(Cc1ccccc1)n1nc(-c2ccccc2)nc1NCc1ccco1	-9.15 (active)
COc1ccccc1Cn1c(CO)nc2ccccc21	inactive
O=C(N/N=C/c1c[nH]c2ccccc12)c1cc2ccccc2o1	inactive
O=S(=O)(Cc1noc(-c2ccc(OC(F)(F)F)cc2)n1)c1ccc(F)cc1	inactive
COc1ccc(C2=NS(=O)(=O)N(C)C(C(=O)N3CCCCC3)=C2)cc1	inactive
FC(F)(F)c1cc(-c2ccco2)nc(NCc2ccc(Cl)cc2)n1	-8.22 (active)
FC(F)(F)c1ccc2c3n(nc2c1)CCN=C3c1ccc(Cl)cc1	inactive
NC(=O)CC(NC(=O)Cc1ccc(Br)cc1)c1ccc(NC2CC3CCC2C3)c([N+](=O)[O-])c1 (stereo unspecified)	inactive
COc1ccccc1C1C(C#N)=C(N)Oc2c1c(-c1ccccc1)nn2-c1ccccc1 (stereo unspecified)	inactive
COCCNc1ncnc2c1nc1n2CCCC1	inactive
CCOC(=O)Cn1c(-c2cccnc2Cl)nc2ccccc21	inactive
O=C(Cc1ccc(S(=O)(=O)N2CCCC2)s1)NC1CCCCCC1	inactive

Structure (SMILES)	B-score
CCN(CC(=O)NCC(=O)Nc1cccc(C)c1C)Cc1ccccc1	inactive
O=C(COc1ccc2c3c(c(=O)oc2c1)CCCC3)NCC(O)c1ccccc1 (stereo unspecified)	inactive
Cc1c(C(=O)Nc2ccccn2)oc2ccc(Br)cc12	-9.33 (active)
O=C(c1cc(Cl)cc(Cl)c1)N1CCC(=O)N(C(COCc2ccccc2)Cc2ccccc2)CC1 (stereo unspecified)	inactive
CCOC(=O)c1cc2sccc2n1Cc1ccc(C#N)cc1	-12.8 (active)
CN(CC(=O)Nc1ccc(S(=O)(=O)N2CCCC2)cc1)Cc1ccc(Cl)c(Cl)c1	inactive
COc1ccc(-c2nc3c(s2)CCc2onc(-c4ccc(OC)cc4)c2-3)cc1	inactive
COc1cccc(NC(=O)c2ccc(Cn3cc([N+](=O)[O-])cn3)o2)c1	inactive
COc1cnc(SCc2ccc(Cl)c(Cl)c2)nc1Cl	inactive
Fc1ccc2c(c1)C(c1cccnc1)=NNC(c1cccs1)=N2	inactive
COc1cccc(NC(=O)N2CCCC2C(=O)NC2CCCCC2)c1 (stereo unspecified)	inactive
O=[N+]([O-])c1ccc2c(c1)Nc1nc3ccccc3nc1N2	inactive
CCCc1cc(=O)oc2cc(OCC(=O)Nc3ccc(CN4CCOCC4)cc3)c(Cl)cc12	inactive
CCC1C(=O)NCCN1C(=O)c1ccc2nc(Cc3ccc(OC)cc3)oc2c1 (stereo unspecified)	inactive
CC1=CC(=C(C#N)c2nc3ccccc3s2)C=C(C)N1c1ccc(F)cc1F	inactive
Cc1cc(C)c(C)c(S(=O)(=O)Nc2ccc(O)cc2)c1C	inactive
CNC(=S)N/N=C/c1cn(Cc2ccc(C)cc2)c2ccccc12	inactive
O=C(O)COCC(=O)NCc1csc2ccc(Cl)cc12	inactive
Cc1onc(-c2ccccc2Cl)c1C(=O)OCc1nnc(-c2ccccc2)o1	inactive
CC(C)Cc1nnc(NC(=O)CN2C(=O)NC3(CCCCC3)C2=O)s1	inactive
COc1ccc(Nc2ncnc3sc(-c4ccccc4)cc23)c(OC)c1	-9.69 (active)
CN(c1ccccc1)c1ccc(/C=c2\s/c(=C(/C#N)C(=O)C(C)(C)C)n(Cc3ccco3)c2=O)cc1	inactive
Cc1ccc(S(=O)(=O)N(CCCN(C)C)Cc2ccc3c(c2)OCO3)cc1	inactive
Cc1ccc(C2=Nc3c(ccc4ccccc34)C(c3ccncc3)=NN2)cc1	-10.7 (active)
COc1cccc(C(O)c2nc3ccccc3n2C)c1 (stereo unspecified)	inactive
CCCn1c(=N)n(CC(=O)c2ccc(Cl)c(Cl)c2)c2ccccc21	-7.8 (active)

Structure (SMILES)	B-score
Cn1c(=O)n(C)c2cc(C(=O)Nc3ccc(Br)cc3)ccc21	inactive
Cc1cc(Cl)ccc1OCc1nc(-c2ccncc2)no1	inactive
CCCCC(C(=O)NC(C)(C)C)N(Cc1ccccc1)C(=O)c1snc(C(N)=O)c1N (stereo unspecified)	inactive
CN=C1SC(CC(=O)Nc2ccc(C(=O)O)cc2)C(=O)N1C (stereo unspecified)	inactive
Cc1cnc(NC(=O)c2ccccn2)s1	inactive
COc1ccc(C(=O)Nc2ccccc2C(=O)N/N=C/c2ccccc2OC)cc1	-13.5 (active)
Cc1cccc(C)c1NC(=S)N(Cc1cccnc1)Cc1ccccc1Cl	inactive
COc1cnn(-c2ccc([N+](=O)[O-])cc2)c(=O)c1Cl	inactive
CC(C)C[C@@H](CO)N1CCN(Cc2ccc(O)cc2)CCC1=O	inactive
COc1ccc(-c2cc(C(F)(F)F)nc(NCc3cccnc3)n2)cc1	inactive
O=C(c1ccccc1)C(Cn1cncn1)C(Sc1ccccc1)c1ccccc1 (stereo unspecified)	inactive
O=C(Nc1ccccc1-c1ccccc1)c1ccccc1[N+](=O)[O-]	inactive
CCOc1c(OC)cccc1C(=O)NCC1(c2ccccc2)CCCC1	inactive
CC1=C(C(=O)OC(C)(C)C)C(c2ccc(Br)cc2)NC(=O)N1CCCC(=O)O (stereo unspecified)	inactive
COc1ccc(-c2[nH]ncc2/C=N/NC(=O)c2cc(Br)ccc2O)c(OC)c1	inactive
Cc1c(CCC(=O)O)c(=O)oc2c(C)c(OCc3ccccc3Cl)ccc12	inactive
CN(C)S(=O)(=O)c1cccc(NC(=O)Cc2ccsc2)c1	inactive
CCC(C)NC(=O)CN(C1CCCCC1)S(C)(=O)=O (stereo unspecified)	inactive
Cc1ccc(S(=O)(=O)N2CCN(C(=O)c3ccc(-n4cncn4)c([N+](=O)[O-])c3)CC2)cc1	inactive
O=C(Nc1cccc(CCc2ccccn2)c1)c1ccc(Cl)cc1	inactive
CCOc1ccc2[nH]c(=O)c(CN(Cc3nnnn3CCc3ccccc3)CC3CCCO3)cc2c1 (stereo unspecified)	-9.63 (active)
Brc1ccc(-c2noc(-c3ccccc3)n2)o1	inactive
CCOc1ccc(C(=O)CCN2CCOCC2)cc1	inactive
CN(C)c1ccc(CNC(=O)CN2C(=O)COc3ccc(S(=O)(=O)N4CCCC4)cc32)cc1	inactive
COc1ccccc1C(=O)NCCn1cc(SCC(=O)NCc2ccco2)c2ccccc21	inactive
CCOC(=O)N/N=C/c1cn(Cc2ccccc2Cl)c2ccccc12	-9.45 (active)

Structure (SMILES)	B-score
COc1ccc(-c2nc3cc([N+](=O)[O-])ccc3o2)cc1OC	inactive
COc1ccc(/C=N/OCc2ccccc2C#N)c(OC)c1	inactive
COc1ccc(C)cc1NC(=O)CNCc1cccs1	inactive
Cc1ccc(OCCNC(=O)CN2C(=O)NC3(CCCC3)C2=O)cc1	inactive
COc1ccccc1-n1ccnc(SCC(=O)NC2CCCCC2)c1=O	inactive
O=C(NNc1c2ccccc2nc2ccccc12)c1cc2ccccc2cc1O	-7.49 (active)
COc1ccc(/C(N)=N/OC(=O)Cc2ccccc2)cc1	inactive
CCCSc1nc(NCc2ccco2)c2c3c(sc2n1)COC(C)(CC)C3 (stereo unspecified)	-9.18 (active)
CC1(C)C(C=C(Cl)Cl)C1C(=O)N(Cc1ccc(Cl)cc1)C1CCS(=O)(=O)C1 (stereo unspecified)	inactive
CN(C(=O)c1cccc(OC2CCN(S(=O)(=O)N(C)C)CC2)c1)C1CCOC1 (stereo unspecified)	inactive
COc1cc(C)nc(N2CCCC(C(=O)NCC(C)C)C2)n1 (stereo unspecified)	inactive
CCOC(=O)c1nnn2c3ccccc3c(=O)n(C)c12	inactive
Cc1cc(C)c(C)c(S(=O)(=O)N2CCN(C(=O)c3ccc4c(=O)n5c(nc4c3)CCC5)CC2)c1C	inactive
Cc1c(Cl)cccc1NC(=S)N(Cc1ccccc1)Cc1cccnc1	inactive
CCOc1ccc(CN(Cc2ccco2)S(=O)(=O)c2ccc(-n3cnnn3)c(OC)c2)cc1	inactive
CNc1ccc([N+](=O)[O-])cc1C(=O)O	inactive
CC(Sc1nc2cc(Cl)ccc2s1)C(=O)Nc1ccc2c(c1)OCO2 (stereo unspecified)	-7.35 (active)
O=C(CSc1nc(-c2ccccc2)cs1)Nc1cccc([N+](=O)[O-])c1	-7.08 (active)
Cn1c(C(=O)OC(C(=O)NC2CCCCC2)c2ccccn2)cc2sccc21 (stereo unspecified)	inactive
COc1ccc(CN2CCC(c3nc4ccc(Cl)cc4[nH]3)CC2)cc1	inactive
CCOc1ccc2c(c1)C(c1ccc(C)cc1)=NNC(c1ccc(C)cc1)=N2	inactive
COc1ccccc1N1CCN(C(=O)c2cc3c(-c4ccc(Cl)cc4)nn(C)c3s2)CC1	-13.6 (active)
COc1ccc(C2=NN(c3ccccc3)C(c3cccs3)C2)cc1 (stereo unspecified)	inactive
